Sampled rows, rich in hits. Any-hit rate of the full collection: about 4.2%.
NALP1 yeast inh – NALP1 inhibition | S. cerevisiae NALP1/ASC/caspase-1 growth, X-gal OD620, 72 h | inhibition, % at 10 µM | actives 0.61% (n = 280,000); in the data active = inhibition mostly above about 24%, no sharp cut-off; inactive = mostly below about 32%
tim23-1 inh – inhibits growth of tim23-1 mutant yeast | S. cerevisiae tim23-1 growth, BacTiter-Glo luminescence, 24 h | inhibition, % at 20 µM | actives 1.3% (n = 330,000);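 active = growth inhibition of the mutant yeast at or above 50%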;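 also: temperature-sensitive mutant grown at 25 °C; plate controls were DMSO-treated mutant yeast for no effect and medium wells lacking yeast for full effect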
V-ATPase pH – yeast V-ATPase proton transport regulation by pHLuorin | S. cerevisiae, pHLuorin cytosolic pH fluorescence | response, % at 10 µM | actives 0.37% (n = 350,000) | AID 504577; in the data active = response mostly above about 7.3%, no sharp cut-off; inactive = mostly below about 5.4%; also: actives read high
tim10-1 inh – inhibits growth of tim10-1 mutant yeast | S. cerevisiae tim10-1 ts strain growth, BacTiter-Glo, 24 h | inhibition, % at 20 µM | actives 2.2% (n = 330,000) | AID 463190;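 active = inhibition of at least 40%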;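 also: mutant grown at 25 °C; 0% = DMSO wells with yeast and 100% = wells holding no yeast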
TIM10 inh – TIM10 yeast growth inhibition; S. cerevisiae TIM10 strain growth, BacTiter-Glo luminescence, 24 h; AID 463195; inhibition, % at 10 µM; actives 1.4% (n = 330,000);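 active = inhibition of 40% or more at the single tested concentration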;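 also: wild-type TIM10 isogenic control strain grown at permissive 25 °C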
NALP3 yeast inh – blocks the NALP3 inflammasome reconstituted in yeast; Yeast reconstituted NLRP3/ASC/caspase-1, beta-gal luminescence, 24 h; inhibition, % at 10 µM; actives 0.39% (n = 330,000);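 active = inhibition of 50% or more; inactive = inhibition below 50%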;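 also: plate controls were induced DMSO wells for no effect and uninduced yeast grown without galactose for full effect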
tim10-1 conf – tim10-1 yeast growth inhibition, confirmed; shares compounds with tim10-1 inh; S. cerevisiae tim10-1 ts strain growth, BacTiter-Glo, 24 h; inhibition, % at 20 µM; actives 56% (n = 7,400); AID 463213;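 active = inhibition of yeast growth at or above a set limit in either of two repeat tests at 20 µM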;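 also: tim10-1 mutant grown at permissive 25 °C to find synthetic lethal compounds; 0% = DMSO yeast wells and 100% = medium wells without yeast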
TIM10 conf – TIM10 yeast growth inhibition, confirmed | AID 463215 | inhibition, % at 10 µM | shares compounds with TIM10 inh | actives 63% (n = 4,600) | S. cerevisiae tim10 strain growth, BacTiter-Glo luminescence, 24 h;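 active = inhibition of yeast growth at or above a set limit in either of two replicates at 10 µM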;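 also: this counterscreen used the strain with wild-type TIM10; 0% = yeast with DMSO and 100% = medium wells lacking yeast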
tim23-1 confirm – tim23-1 yeast growth inhibition, confirmed | shares compounds with tim23-1 inh | inhibition, % at 20 µM | S. cerevisiae tim23-1 growth, BacTiter-Glo luminescence, 24 h | actives 83% (n = 4,400) | AID 463218;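 active = inhibition above about 39% in either of two replicate wells at 20 µM, limit read from the data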;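 also: temperature-sensitive tim23-1 mutant grown at 25 °C; 0% = DMSO wells with yeast and 100% = medium wells without yeast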
* marks the source's active call; other numbers are inactive results; nt = no result given.

SMILES	NALP1 yeast inh	tim23-1 inh	V-ATPase pH	tim10-1 inh	TIM10 inh	NALP3 yeast inh	tim10-1 conf	TIM10 conf	tim23-1 confirm
Cc1cccc(NC(=S)NC2CC3C=CC2C3)c1 (centres undefined)	nt	8	3	10	11	6	nt	nt	nt
O=C(Nc1ccc([N+](=O)[O-])cc1)N1CCc2ccccc2C1	3	12	-5	7	-29	14	nt	nt	nt
COc1ccc(Nc2nc(-c3ccccc3O)nc3ccccc23)cc1	7	51*	4	46*	33	22	36*	nt	59*
CC12CCC(C/C1=N/OC(=O)c1cccc([N+](=O)[O-])c1)C2(C)C (centres undefined)	13	70*	0	42*	62*	13	66*	72*	75*
O=c1c(O)c(-c2cccs2)oc2ccc(Cl)cc12	2	53*	3	42*	72*	41	32*	59*	66*
NN(Cc1ccccc1)C(=S)Nc1ccc(Cl)c(Cl)c1	9	71*	-2	41*	50*	8	66*	51*	69*
CC(C)(C)Cc1c(-c2ccccc2)nc2ccc(Cl)cn12	nt	nt	0	nt	nt	nt	nt	nt	nt
CCOC(=O)C1=C(SCC)c2cc3c(n2C1=O)CCCC3	6	59*	-6	65*	59*	23	48*	-12	61*
COc1ccc2nc3oc(C(=O)NC4CCN(Cc5ccccc5)CC4)cc3cc2c1	7	34	3	52*	74*	42	50*	44*	nt
CN1CCC(N(C)C(=O)/C(C#N)=C\c2ccc(OC(F)F)cc2)CC1	nt	nt	-5	nt	nt	nt	nt	nt	nt
O=c1ccc2cc3c(-c4ccccc4)coc3cc2o1	-7	64*	-1	60*	46*	-7	61*	58*	66*
Cn1ncc(Cl)c1C(=O)N1CCN(c2ccc(Cl)c(Cl)c2)CC1	5	50*	2	41*	27	-3	20	nt	42*
Cc1ccc(C)c(N2CCN(C(=O)c3ccc4nsnc4c3)CC2)c1	-41	61*	1	57*	28	-33	26	nt	47*
Cc1ccc(Cl)cc1S(=O)(=O)N1CCC(C(=O)NC2CCN(Cc3ccccc3)CC2)CC1	25	-4	-1	-26	-21	10	nt	nt	nt
CCCn1c(N)c(N(CCOC)C(=O)CSc2c(Cl)cccc2Cl)c(=O)[nH]c1=O	nt	-1	2	-4	-2	12	nt	nt	nt
O=C(Nc1ncc([N+](=O)[O-])s1)c1ccco1	14	53*	8	40*	46*	32	40*	23	48*
CCC(C)(C)C1CCC2(CC1)NC(=O)N(CC(=O)N1CCN(C(=O)c3ccco3)CC1)C2=O (centres undefined)	nt	10	9	7	12	20	nt	nt	nt
c1csc(-c2nc3ccccc3[nH]2)c1	-70	36	3	1	33	21	nt	nt	nt
N=c1c2c(-c3ccccc3)c(-c3ccccc3)n(Cc3ccco3)c2ncn1CCCO	37	4	4	26	19	15	nt	nt	nt
O=C(Nc1ccc(Cl)cc1F)C1CCN(S(=O)(=O)c2cccc3nonc23)CC1	35	-3	-2	-10	-14	20	nt	nt	nt
Cc1cccc(C)c1NS(=O)(=O)c1ccc(-c2cnc(C3CC3)o2)cc1	-4	71*	-1	54*	36	14	32*	nt	63*
NS(=O)(=O)c1ccc(NC(=O)CCC(=O)c2ccc(Cl)s2)cc1	11	-10	3	-5	-4	7	nt	nt	nt
CC1(C)Cc2nc3sc4c(=O)n(Cc5ccccc5)cnc4c3cc2CS1	19	23	-2	26	20	18	nt	nt	nt
